Rows were chosen to be rich in hits. Some 2.7% of all compounds tested hit in one or more screens of this group.
Nrf2 block – Nrf2 pathway inhibition | A549 ARE-Fluc reporter, luciferase luminescence, 18-24 h | Potency, µM (top dose mostly 46 µM), without a hit: at the top dose activity change, negative = inhibition, hits mostly inhibitors | hit rate 2.1% among 360,000 | AID 504444; also: potency is read from the fitted curve at half-maximal effect; % is scaled to controls: 0 for no effect and ±100 for the full control effect; nearly all actives have a fitted effect of over 60% in size
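Concentration-response testing used A549 ARE_Fluc cells at 5000 cells/well. Following an 18-24 h compound incubation, viability was read by fluorescence (Ex 405/Em 525) and luciferase output by luminescence.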
LDHA block – blocks human lactate dehydrogenase A | P00338 | purified LDHA, NADH/diaphorase-resazurin fluorescence; stronger effect = lower value | activity change, % (values are at about 110 or 230 µM) | hit rate 0.15% among 480,000 | AID 1347041; in the data active = activity change below about -30%; inconclusive = mostly about -25% to -30%;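 also: plate controls were DMSO wells for no effect and wells without enzyme for full effect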
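Resorufin fluorescence (ex540/em590), read at 0 and 20 min after diaphorase/resazurin addition, reports the NADH left after a 5 min room-temperature reaction of 2 nM human LDH5 with 0.06 mM NADH and 0.2 mM pyruvate.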
IDH1 R132H inh – human IDH1 R132H inhibition | AID 602179 | O75874 | hit rate 0.093% among 390,000 | Potency, µM (series often up to 76.6 µM), for inactives: at the highest dose activity change, negative = inhibition, hits mostly inhibitors | IDH1-R132H enzyme, NADPH consumption, diaphorase/resazurin fluorescence; also: potency is read from the fitted curve at half-maximal effect; % is scaled to controls: 0 for no effect and ±100 for the full control effect; nearly all actives have a fitted effect of over 65% in size
Target sequence (O75874 whole entry R132H, stated change not applied): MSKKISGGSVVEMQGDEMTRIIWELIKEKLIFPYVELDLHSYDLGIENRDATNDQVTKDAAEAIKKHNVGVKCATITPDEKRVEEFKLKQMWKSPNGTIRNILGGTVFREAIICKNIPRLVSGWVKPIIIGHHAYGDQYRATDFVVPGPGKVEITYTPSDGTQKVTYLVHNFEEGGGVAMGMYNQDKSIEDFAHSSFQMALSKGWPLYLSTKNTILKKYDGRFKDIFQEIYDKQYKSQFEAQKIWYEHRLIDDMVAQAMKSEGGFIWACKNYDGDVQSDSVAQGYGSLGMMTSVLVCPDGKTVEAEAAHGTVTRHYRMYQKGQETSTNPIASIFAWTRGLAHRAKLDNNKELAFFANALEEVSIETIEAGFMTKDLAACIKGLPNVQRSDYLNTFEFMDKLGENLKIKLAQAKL
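IDH1-R132H (0.5 ug/mL dispensed) in pH 7.5 Tris buffer was preincubated 30 min with compound, then given a substrate mix of 0.016 mM NADPH and 2 mM alpha-KG for 80 min at room temperature; remaining NADPH was read by diaphorase/resazurin fluorescence.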
Nrf2 activator – activates Nrf2 signaling; AREc32 ARE-luciferase reporter (MCF7-derived line), luminescence, 24 h; hit rate 0.31% among 410,000; Potency, µM (titrated, usually from 46.1 µM), for the others: top-dose activation, most hits filed as activators; also: potency is read from the fitted curve at half-maximal effect; % of control where 0% means no effect; nearly all actives have a fitted effect of over 65% in size
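Each well held 1000 AREc32 cells, which were incubated with compound for 24 hr at 37 deg C after overnight attachment, and ARE reporter activity was quantified by firefly luciferase luminescence.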
A549 viability – counter-screen for Nrf2 inhibitors: cytotoxicity in A549 cells | A549 ARE-Fluc cells, CellTiter-Fluor viability, 18-24 h | Potency, µM (titrated, usually from 46 µM), for inactives: at the top dose activity change, negative = cytotoxicity, hits mostly inhibitors | hit rate 0.16% among 390,000 | AID 504648; also: potency is read from the fitted curve at half-maximal effect; % is scaled to controls: 0 for no effect and ±100 for the full control effect
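Cytotoxicity counterscreen: CellTiter-Fluor fluorescence was measured in A549 ARE_Fluc cells after 18-24 h of compound exposure in a concentration series. The subsequent BugLite luminescent read reports ARE-luciferase activity.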
12-LOX inh – blocks human arachidonate 12S-lipoxygenase | P18054 | purified 12hLO, xylenol orange hydroperoxide absorbance | Potency, µM (series often up to 108 µM), for inactives: at the top dose activity change, negative = inhibition, most hits filed as inhibitors | hit rate 1.1% among 580,000 | AID 1671190; also: potency is read from the fitted curve at half-maximal effect; % is scaled to controls: 0 for no effect and ±100 for the full control effect
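Hydroperoxide product was detected by ferrous iron/xylenol orange as the 573 to 405 nm absorbance ratio. Arachidonic acid at 40 uM (final) was turned over for 30 min at room temperature by 150 nM human 12hLO, pH 7.0 Hepes buffer, after 15 min compound preincubation.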
IDH1 autofl – interferes with resorufin fluorescence in IDH1 counter-screen; shares compounds with IDH1 R132H inh; Resorufin detection reagent fluorescence interference, cell-free; inhibition of signal, % at 51.2 µM; 750 tested, under 10 active; AID 623980;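 also: 0% = wells with normal resorufin and full inhibition = wells lacking resorufin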
IDH1 WT – inhibits human wild-type IDH1, mutant selectivity check. shares compounds with IDH1 R132H inh. WT IDH1 enzyme, NADPH diaphorase/resazurin fluorescence. Potency, µM (top dose mostly 115 µM), inactives show top-dose activity change, negative = inhibition, usual class: inhibitors. hit rate 9% among 750. AID 623995;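 also: potency is read from the fitted curve at half-maximal effect; 0% = full WT IDH1 enzyme control and full inhibition = no enzyme wells; nearly all actives have a fitted effect of over 55% in size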
Target sequence (O75874 whole entry, looked up): as the sequence (O75874 whole entry R132H, stated change not applied) above, with H132R counted along it
IDH1 R132H conf – mutant IDH1 (human) inhibition, confirmed; hit rate 83% among 750; Potency, µM (highest dose often 76.6 µM), for the others: top-dose activity change, negative = inhibition, hits mostly inhibitors; shares compounds with IDH1 R132H inh; IDH1 R132H enzyme, NADPH diaphorase/resazurin fluorescence; also: potency is read from the fitted curve at half-maximal effect; nearly all actives have a fitted effect of over 50% in size
* marks the source's active call; other numbers are inactive results; ? = inconclusive; . = no result given; [ ] = remark or other dose. Unless noted, calls follow the shape of the dose curve; as a rule, active = well fitted curve in the direction sought with a large enough effect; inconclusive = small, poorly fitted or top-dose-only effect, or another doubt; inactive = no such curve, though single readings can be large; an effect the other way counts as inactive or inconclusive.

SMILES | Nrf2 block | LDHA block | IDH1 R132H inh | Nrf2 activator | A549 viability | 12-LOX inh | IDH1 autofl | IDH1 WT | IDH1 R132H conf
Cc1ccc(N=c2scc(-c3ccccc3)n2-c2ccc(C)cc2)cc1 | . | 7 | . | . | . | -26% | . | . | .
Cc1ccccc1Nc1n[nH]c(=S)s1 | . | -1 | -13% | -1% | . | ? | . | . | .
CCC(C)Sc1ccc(-c2nc3ccc(C)cn3c2NCc2ccccc2)cc1OC (centres undefined) | ? | 1 | 7% | -2% | ? | . | . | . | .
Fc1ccc(OCCOC2CCNCC2)cc1 | . | . | . | . | . | 7% | . | . | .
C/C(=N\NS(=O)(=O)c1ccc([N+](=O)[O-])cc1)c1cccs1 | ? | -3 | 6% | 0% | -5% | -15% | . | . | .
Cc1cccc(NC(=O)C2CCN(S(=O)(=O)c3cccs3)CC2)c1 | -8% | -4 | 2% | 0% | -2% | -2% | . | . | .
CCN(C(=O)c1cc2c(C)nc3ccccc3c2o1)c1cc(Cl)ccc1OC | ? | -6 | 33µM* | 4% | -16% | -17% | -6 | 5% | 20µM*
O=C(Cc1ccccc1)Nc1ccc([C@@H](O)[C@H]2COCC(=O)N2CC2CC2)cc1 | . | . | . | . | . | 6%[176 µM] | . | . | .
Cn1ncc2c(Nc3cccc(Cl)c3)nc(Nc3cccc(Cl)c3)nc21 | ? | -2 | ? | -1% | 0% | ? | -19 | ? | 5.6µM*
O=C1C(c2ccccc2)=S=C2c3ccccc3C=CN12 | . | 43 | . | . | . | ? | . | . | .
CCNC(=O)NC(=O)C(C)OC(=O)c1oc2ccccc2c1CSC1CCCCC1 (centres undefined) | 9% | -3 | ? | 0% | 0% | 1% | -1 | 0% | 32µM*
COc1ccc(-c2cc3ccc(OC(C)=O)cc3oc2=O)cc1 | . | 6 | . | . | . | -1% | . | . | .
Cc1cc(NC(=O)CCC(=O)N(c2ccccc2)C(C(=O)NC2CCCCC2)c2cccs2)no1 (centres undefined) | 3% | -4 | ? | 0% | -9% | 299% | 0 | -5% | 16µM*
CCOc1cc(/C=C2/NC(=O)NC2=O)cc(Cl)c1OCc1ccccc1F | . | -13 | . | . | . | ? | . | . | .
CCCCCCC(=O)N(O)C1CC(=O)N(c2ccc(C)cc2)C1=O (centres undefined) | 18% | 0 | 7% | ? | 2% | -21% | . | . | .
COc1ccc(NS(=O)(=O)c2ccc(NC(=S)NC(=O)/C=C/c3ccccc3)cc2)nn1 | -28% | -4 | ? | 11% | -13% | -21% | -7 | ? | 25µM*
O=C(NCC1CC1)c1cccc(OC2CN(Cc3ccc(F)cc3Cl)C2)c1 | . | . | . | . | . | 33% | . | . | .
COc1cc([C@@H]2CC(=O)C3=C(C2)Nc2[nH][nH]c(=O)c2[C@H]3c2ccc(N(C)C)cc2)cc(OC)c1OC | . | -1 | . | . | . | ? | . | . | .
O=C(Nc1sc2c(c1C(=O)O)CCCC2)c1cccs1 | ? | 0 | 22% | 5% | ? | -56% | . | . | .
Cc1cc(C(F)(F)F)n(-c2nc(C(=O)O)cs2)n1 | -12% | -6 | -9% | 2% | 3% | -29% | . | . | .
Cc1cc(C)n(-c2nc(N(c3ccccc3)c3ccccc3)nc(-n3nc(C)cc3C)n2)n1 | . | 7 | ? | -1% | ? | . | -1 | 7% | 10µM*
COC(=O)[C@@]12CCCCN1[C@H](c1ccc(-c3ccc(OC)cc3)c(OC)c1)[C@@H]1C(=O)N(C)C(=O)[C@@H]12 | ? | 4 | 35µM* | 3% | -8% | -15% | 4 | 5% | 5µM*
COc1cccc(N(C(=O)c2csnn2)C(C(=O)NC2CCCC2)c2ccccc2)c1 (centres undefined) | 0% | -9 | ? | 0% | -10% | -1% | 4 | -4% | 40µM*
Cc1ccc(-n2ncc3c(=O)[nH]c(SCC(=O)N4CCCc5ccccc54)nc32)cc1 | -22% | -5 | ? | -1% | -4% | 29% | -6 | 10% | 28µM*
CCC(C)(C)NC(=O)C(c1ccccc1)N(Cc1cccs1)C(=O)Cn1nnc2ccccc21 (centres undefined) | -16% | -1 | ? | 1% | -4% | 138% | 5 | 4% | 16µM*
SMILES | Nrf2 block | LDHA block | IDH1 R132H inh | Nrf2 activator | A549 viability | 12-LOX inh | IDH1 autofl | IDH1 WT | IDH1 R132H conf
C=CCn1c(SCc2coc(-c3cccc(F)c3)n2)nnc1C1CCS(=O)(=O)C1 (centres undefined) | . | -2 | . | . | . | 31% | . | . | .
CCCn1cc(S(=O)(=O)c2cc(C)ccc2C)c(=O)c2cc(F)c(N3CCCCCC3)cc21 | ? | -12 | ? | 0% | -18% | -28% | -5 | -9% | 16µM*
COc1cc(NS(=O)(=O)c2ccc(NC(=S)NC(=O)/C=C/c3ccc(F)cc3)cc2)ncn1 | -3% | -13 | 6.6µM* | -1% | -1% | -11% | -8 | 11µM* | 1.4µM*
Cc1nnsc1NC(=O)OCc1ccc(C(C)(C)C)cc1 | 10µM* | -2 | ? | 1% | -14% | 121% | 3 | 2% | -3%
O=C1NC[C@H](Cc2ccccc2)N(C[C@H]2CCCN2C[C@H](Cc2ccccc2)N2C[C@H](Cc3ccccc3)N(CC3CCCCC3)C(=O)C2=O)C1=O | ? | 1 | ? | -3% | ? | ? | 6 | -4% | ?
C#CC(=O)N(c1cc(OC)ccc1OC)C(C(=O)NC1CCCC1)c1cccs1 (centres undefined) | 10µM* | -9 | ? | ? | ? | . | -7 | 11% | 45µM*
